Results from PubChem BioAssay.
Unmarked numbers belong to inactive results. For some assays here: Measured potencies and affinities stand elsewhere. Calls of active or inactive are those of the source. Unless noted, how the calls were made is not given here.

Legend:
[1] = antimalarial activity against Dd2 strain (AID 2302;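 active means growth inhibition above 50% at the single 2 µM test dose, taken to imply half-maximal potency below 2 µM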;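 further: 0% = DMSO untreated growth and 100% = chloroquine plus artemisinin killed control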); details: P. falciparum Dd2 in RBCs, LDH growth readout, 72 h; at 2 µM; stronger effect = higher value
[2] = human hepatoma cell viability loss – ATP luminescence, cytotoxicity control for P. falciparum antimalarial project, primary screen (AID 2303;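 active means inhibition above 50%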;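 further: 0% = DMSO wells and 100% = digitonin-killed cells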); details: HepG2 viability, 24-48 h, at 10 µM, stronger effect = higher value
[3] = molecular target: L-lactate dehydrogenase (Plasmodium falciparum (isolate CDC / Honduras)) (UniProt Q27743); assay: PfLDH activity inhibition – cell lysate, 3D7 strain, counter-screen for P. falciparum growth inhibition project (AID 2304);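 further: 0% = vehicle and 100% = reference inhibitor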; details: P. falciparum 3D7 crude extract, LDH APAD/NBT absorbance; at 2 µM; stronger effect = higher value
[4] = inhibition of 3D7 malaria parasite growth – strain 3D7 (AID 2306);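 further: 0% = DMSO wells and 100% = chloroquine plus artemisinin control wells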; details: P. falciparum 3D7 erythrocytic growth, LDH absorbance, 72 h; at 2 µM; stronger effect = higher value
[5] = molecular target: Calcium-dependent protein kinase 1 (Plasmodium falciparum (isolate 3D7)) (UniProt P62344); assay: PfCDPK1 kinase inhibitors, biochemical, TCAMS library (AID 1159585; cut-off not given, nearly all actives have IC50 up to about 0.98 µM;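 further: inhibitors leave more ATP so luminescence rises with inhibition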); details: recombinant PfCDPK1, Kinase-Glo ATP depletion luminescence
[6] = molecular target: Plasmodium falciparum protein kinase 6 (PK6, PF3D7_1337100) (UniProt Q8IDW1); assay: PfPK6 kinase inhibitors, biochemical, TCAMS library (AID 1159586); details: recombinant PfPK6, Kinase-Glo ATP depletion luminescence
[7] = molecular target: Protein kinase 7 (PK7), Plasmodium falciparum 3D7 (PF3D7_0213400) (UniProt Q7YTF7); assay: inhibition of Plasmodium PK7 catalytic activity – biochemical, TCAMS antimalarial set, Kinase-Glo luminescence (AID 1159587); details: recombinant PfPK7, Kinase-Glo ATP depletion luminescence
[8] = molecular target: Calcium-dependent protein kinase 4 (Plasmodium falciparum (isolate 3D7)) (UniProt Q8IBS5); assay: PfCDPK4 kinase inhibitors, biochemical, TCAMS library (AID 1159588; cut-off not given, nearly all actives have IC50 up to about 0.91 µM); details: recombinant PfCDPK4, Kinase-Glo ATP depletion luminescence
Calcium-dependent protein kinase 4 (Plasmodium falciparum (isolate 3D7)), sequence (Q8IBS5 whole entry, looked up): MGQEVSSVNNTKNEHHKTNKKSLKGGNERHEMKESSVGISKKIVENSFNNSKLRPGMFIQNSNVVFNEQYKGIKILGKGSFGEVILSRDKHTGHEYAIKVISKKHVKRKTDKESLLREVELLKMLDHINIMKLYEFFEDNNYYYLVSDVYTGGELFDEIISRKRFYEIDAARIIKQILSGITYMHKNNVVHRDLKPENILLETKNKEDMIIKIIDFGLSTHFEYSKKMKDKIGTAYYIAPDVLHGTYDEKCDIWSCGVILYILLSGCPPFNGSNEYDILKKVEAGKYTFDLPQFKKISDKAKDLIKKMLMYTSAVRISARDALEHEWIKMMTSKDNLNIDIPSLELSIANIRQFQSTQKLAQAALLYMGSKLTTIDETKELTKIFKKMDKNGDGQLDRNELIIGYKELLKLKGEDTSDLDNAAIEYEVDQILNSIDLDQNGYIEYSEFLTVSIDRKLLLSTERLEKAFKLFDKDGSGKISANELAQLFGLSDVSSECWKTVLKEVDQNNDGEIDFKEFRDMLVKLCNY

Calcium-dependent protein kinase 1 (Plasmodium falciparum (isolate 3D7)), sequence (P62344 whole entry, looked up): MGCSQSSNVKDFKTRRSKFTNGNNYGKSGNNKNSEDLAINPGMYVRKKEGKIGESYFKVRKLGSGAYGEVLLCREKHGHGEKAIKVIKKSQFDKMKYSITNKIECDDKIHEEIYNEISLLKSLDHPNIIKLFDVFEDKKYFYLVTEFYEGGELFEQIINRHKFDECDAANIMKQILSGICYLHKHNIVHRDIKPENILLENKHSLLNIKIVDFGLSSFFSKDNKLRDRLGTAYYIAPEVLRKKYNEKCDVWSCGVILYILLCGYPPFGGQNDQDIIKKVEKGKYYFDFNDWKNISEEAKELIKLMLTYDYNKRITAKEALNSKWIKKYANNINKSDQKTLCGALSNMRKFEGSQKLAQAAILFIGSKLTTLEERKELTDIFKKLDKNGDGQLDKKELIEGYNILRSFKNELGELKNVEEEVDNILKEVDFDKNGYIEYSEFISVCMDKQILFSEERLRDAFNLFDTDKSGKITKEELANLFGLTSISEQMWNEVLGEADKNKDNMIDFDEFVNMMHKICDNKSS
L-lactate dehydrogenase (Plasmodium falciparum (isolate CDC / Honduras)), sequence (Q27743 whole entry, looked up): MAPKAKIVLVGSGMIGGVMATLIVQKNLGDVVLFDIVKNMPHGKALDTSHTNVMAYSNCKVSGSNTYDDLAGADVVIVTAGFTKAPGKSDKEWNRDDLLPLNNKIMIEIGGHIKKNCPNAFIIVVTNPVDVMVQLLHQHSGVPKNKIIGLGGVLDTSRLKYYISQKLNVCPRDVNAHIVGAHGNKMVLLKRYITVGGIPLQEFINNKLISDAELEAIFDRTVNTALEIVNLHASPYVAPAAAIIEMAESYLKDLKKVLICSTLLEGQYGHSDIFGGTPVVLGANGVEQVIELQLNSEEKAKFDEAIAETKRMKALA
Plasmodium falciparum protein kinase 6 (PK6, PF3D7_1337100), sequence (Q8IDW1 1-305): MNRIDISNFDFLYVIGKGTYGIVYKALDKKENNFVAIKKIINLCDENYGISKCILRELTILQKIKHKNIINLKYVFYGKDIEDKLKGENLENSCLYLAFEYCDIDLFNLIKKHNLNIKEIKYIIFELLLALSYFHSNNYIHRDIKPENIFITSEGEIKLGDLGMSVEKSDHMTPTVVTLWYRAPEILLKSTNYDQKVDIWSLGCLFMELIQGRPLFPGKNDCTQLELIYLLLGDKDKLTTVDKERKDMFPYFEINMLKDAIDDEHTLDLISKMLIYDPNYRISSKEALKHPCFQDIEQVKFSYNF
Protein kinase 7 (PK7), Plasmodium falciparum 3D7 (PF3D7_0213400), sequence (Q7YTF7 1-343): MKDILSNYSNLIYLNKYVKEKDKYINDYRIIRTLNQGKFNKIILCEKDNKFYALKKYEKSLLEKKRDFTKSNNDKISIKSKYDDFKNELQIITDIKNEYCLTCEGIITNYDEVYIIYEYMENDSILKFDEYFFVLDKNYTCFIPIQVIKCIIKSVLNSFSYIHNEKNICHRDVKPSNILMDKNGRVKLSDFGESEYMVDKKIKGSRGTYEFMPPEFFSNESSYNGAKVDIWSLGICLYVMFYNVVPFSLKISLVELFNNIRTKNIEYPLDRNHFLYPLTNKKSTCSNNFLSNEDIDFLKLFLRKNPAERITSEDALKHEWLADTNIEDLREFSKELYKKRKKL

Compound	growth inhibition [1]	inhibition [2]	inhibition [3] [%]	growth inhibition [4]	outcome [5]	outcome [6]	outcome [7]	outcome [8]
CN(C)C(CNC(=O)c1cc(-c2ccncc2)c(-c2ccc(NC(=O)Nc3ccccc3)cc2)o1)c1ccccc1 (stereo not given)	96% (active)	19%	4	101% (active)	inactive	inactive	inactive	inactive
CCCCCN1CCC(NS(=O)(=O)c2ccc(C(=O)Nc3cccc(C(F)(F)F)c3)cc2)C1 (stereo not given)	0%	14%	-9	94% (active)	inactive	inactive	inactive	inactive
COc1ccccc1-n1c(-c2ccc3ccccc3c2)csc1=NC(=O)c1ccccc1	79% (active)	-6%	-1	93% (active)	inactive	inactive	inactive	inactive
Clc1cc2c(Nc3ccc(Oc4ccccc4)cc3)ccnc2cc1-c1ccc(CNCCN2CCOCC2)o1	89% (active)	-2%	-4	100% (active)	inactive	inactive	inactive	inactive
Oc1cc(Nc2ccnc3cc(-c4cccc(CN5CCOCC5)c4)ccc23)c(F)cc1Cl	89% (active)	12%	-4	100% (active)	inactive	inactive	inactive	inactive
CC[C@H]1CN2CCc3cc(OC)c(OC)cc3[C@@H]2C[C@@H]1CC1=NCCc2c1[nH]c1ccc(OCc3ccccc3)cc21	89% (active)	57% (active)	-2	101% (active)	inactive	inactive	inactive	inactive
Cc1ccc(CNC(=O)[C@H](CCCN)Nc2nc(Nc3ccccc3)ncc2C)cc1	-4%	-1%	-2	97% (active)	inactive	inactive	inactive	inactive
CC(C)Nc1cc(C(=O)N[C@@H](Cc2ccccc2)[C@H](O)CNC(C)(C)c2cccc(C(F)(F)F)c2)cc(N2CCCCS2(=O)=O)c1	98% (active)	9%	2	98% (active)	inactive	inactive	inactive	inactive
CCc1cc(OC)c(C(=O)NC2CCN(C[C@H](O)c3ccnc4ccc(OC)cc34)CC2)cc1Br	56% (active)	6%	2	98% (active)	inactive	inactive	inactive	inactive
CCOc1ccc(OCC(=O)Nc2nc(-c3ccc(OC)cc3)c(C)s2)cc1	98% (active)	-7%	-8	99% (active)	inactive	inactive	inactive	inactive
COc1cccc2cc(C(=O)N[C@@H](CC(C)C)C(=O)NC(/C=N/NC(=O)c3ccccc3)CCc3ccccc3)oc12 (stereo not given in full)	73% (active)	8%	-3	88% (active)	inactive	inactive	inactive	inactive
Cc1ccccc1OCC(O)CN1CCC(C2CCN(CC(O)COc3ccccc3C)CC2)CC1 (stereo not given)	51% (active)	12%	-4	100% (active)	inactive	inactive	inactive	inactive
O=S(=O)(c1ccc(Cl)cc1Cl)N1CCCCC(c2ccc(C(F)(F)F)cc2)=N1	99% (active)	10%	4	100% (active)	inactive	inactive	inactive	inactive
O=S(=O)(Nc1ccc2nccc(N3CCNCC3)c2c1)c1ccc2oc3ccccc3c2c1	2%	16%	-5	101% (active)	inactive	inactive	inactive	inactive
Nc1cccc(CNCc2ccc(-c3cccc(-c4nc5ccc(F)cc5[nH]4)c3)cc2)c1	94% (active)	36%	-3	101% (active)	inactive	inactive	inactive	inactive
Cc1nc(-c2nc(N3CCC(C(N)=O)CC3)ncc2-c2ccsc2)sc1C	33%	-8%	-11	93% (active)	inactive	inactive	inactive	inactive
COc1ccc2nccc([C@@H](O)CN3CCC(NCc4cc5cccc(OC)c5o4)CC3)c2c1	81% (active)	10%	-8	99% (active)	inactive	inactive	inactive	inactive
O=C(Nc1cccc(Cl)c1)N[C@H]1CCN(Cc2ccc(OCCCN3CCCCC3)cc2)C1	-3%	15%	1	99% (active)	inactive	inactive	inactive	inactive
O=[N+]([O-])c1cc(/C=N/Nc2nc3ccccc3[nH]2)ccc1O	14%	-7%	-5	98% (active)	inactive	inactive	inactive	inactive
CC1(C)N=C(N)N=C(N)N1OCc1cccs1	-1%	60% (active)	-4	93% (active)	inactive	inactive	inactive	inactive

Compound	growth inhibition [1]	inhibition [2]	inhibition [3] [%]	growth inhibition [4]	outcome [5]	outcome [6]	outcome [7]	outcome [8]
COc1ccc(CNc2nccc3ccc(-c4ccc(N)nc4)cc23)cc1	49%	7%	2	93% (active)	inactive	inactive	inactive	inactive
Cc1nc(Nc2ccc(F)cc2)nc(N2CCc3ccccc3C2C)c1CO (stereo not given)	95% (active)	-9%	-4	101% (active)	inactive	inactive	inactive	inactive
COC(=O)c1noc(C)c1I	2%	5%	-9	99% (active)	inactive	inactive	inactive	inactive
CC(C)(C)c1ccccc1OC(=O)c1ccccc1	2%	-4%	0	95% (active)	inactive	inactive	inactive	inactive
Cc1ccccc1CNc1nccc(NCCC(=O)Nc2ccccc2)n1	15%	16%	-3	90% (active)	inactive	inactive	inactive	inactive
COc1cc2ncnc(Nc3ccc4nc(Cc5ccccc5)[nH]c4c3)c2cc1OC	28%	-9%	0	87% (active)	inactive	inactive	inactive	inactive
COc1ccc(NC(=O)Nc2ccc(-c3cccc(-c4nc5c(C)cccc5[nH]4)c3)cc2)cc1	75% (active)	33%	4	101% (active)	inactive	inactive	inactive	inactive
Cc1cc(-c2ccc(CN3Cc4ccccc4C3)cc2)ccc1S(=O)(=O)NCCN1CCCC1	10%	49%	-4	94% (active)	inactive	inactive	inactive	inactive
CC(C)c1ccc2oc(-c3ccc(NC(=O)c4ccc([N+](=O)[O-])o4)cc3)nc2c1	95% (active)	99% (active)	6	100% (active)	inactive	inactive	inactive	inactive
CC(C)CSc1cc(C(=O)Nc2cc(Cl)ccc2O)ccn1	34%	36%	-2	100% (active)	inactive	inactive	inactive	inactive
CC(C)N1CCN(C(=O)c2ccc(CNCCCN3CCN(c4ccccc4C(F)(F)F)CC3)s2)CC1	42%	32%	-7	98% (active)	inactive	inactive	inactive	inactive
Cc1[nH]c2ccccc2c1C(=O)C(C)Sc1nnc(-c2ccccc2F)o1 (stereo not given)	99% (active)	24%	-2	99% (active)	inactive	inactive	inactive	inactive
CC(C)(C)c1ccc(NC(=O)Nc2ccc(Cn3ncc(N4CCCNCC4)c(Cl)c3=O)cc2)cc1	33%	-4%	-7	95% (active)	inactive	inactive	inactive	inactive
COc1cccc(Nc2nc(NCCO)c3ccccc3n2)c1	88% (active)	1%	-6	99% (active)	inactive	inactive	inactive	inactive
O=c1cc(NCCCNCc2ccc(C(F)(F)F)cc2F)[nH]c2ccccc12	48%	1%	8	93% (active)	inactive	inactive	inactive	inactive
CC(O)C1CCCCN1C(=O)c1cccc(-c2cccc(-c3nc4ccccc4[nH]3)c2)c1 (stereo not given)	76% (active)	20%	-4	99% (active)	inactive	inactive	inactive	inactive
COc1ccc(CNc2nc(NCc3ccccc3)c3cc(OC)c(OC)cc3n2)cc1OC	99% (active)	24%	-6	103% (active)	inactive	inactive	inactive	inactive
Cc1cc(N2CCCC2)nc(Nc2ccc(NC(=O)c3ccc4c(c3)OCO4)cc2)n1	67% (active)	26%	-4	101% (active)	inactive	inactive	inactive	inactive
O=C(NCc1ccccc1F)c1ccc(N2CCC(NCc3cccc(-n4cccn4)c3)CC2)cc1	3%	9%	4	89% (active)	inactive	inactive	inactive	inactive
CC(=O)Nc1ccc(CN2CCC(NC(=O)c3ccc(-c4cccc(OC(C)C)c4)s3)CC2)cc1	13%	14%	-5	89% (active)	inactive	inactive	inactive	inactive
